Test results taken from PubChem BioAssay (NCI).
The panel holds about 83,000 compounds, 20% with a hit somewhere; the sample as a whole holds those more often.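 Method: cells in 96-well plates; compound added at one concentration; 48 h incubation; percent growth measured; values under 10 scored active.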 Activity calls are given as the source filed them.

Test system: HL-60(TB) leukemia
Experiment: NCI-60 one-dose screen, 48 h (100 = growth as untreated, 0 = no growth, -100 = all killed)
Conditions: 10 µM unless noted

Structure (SMILES)	growth
O=C1Nc2ccccc2C12CC(c1ccccc1)=NN2 (configuration not stated)	-8.55% (active)
CCNCC(=O)Nc1ccc(C(=O)OCC)cc1	88.6% (inactive)
COc1ccc(NC(=O)COc2ccccc2)c(C(N)=O)c1	-7.37% (active)
O=C(CSc1nc2sc3c(c2c(=O)n1-c1ccc(Cl)cc1)CCCC3)Nc1nc(-c2cccc(Br)c2)cs1	101% (inactive)
N=C1c2nc3n(c2C(=O)c2nc4n(c21)CCCC4)CCCC3	96.3% (inactive)
Cc1ccc2c(n1)C(=O)C(Br)=C(CC(C)C)C2=O	58.4% (inactive)
O=C1CCC/C=C\C[C@H]2C=CC(=O)/C2=C/C[C@H](CCc2cccc(C(F)(F)F)c2)O1	-25.5% (active)
NC1=NN=C2N(N)C(=O)c3cnn(-c4ccccc4)c3N2c2nc(-c3ccccc3)cc(-c3ccccc3)c21	105% (inactive)
CCCN(CCC)C(=O)[C@H](CC)[C@@H]1CC[C@@H](C)[C@@H]([C@H](C)[C@@H](O)[C@@H](C)C(=O)[C@H](CC)C2O[C@]3(C=C[C@@H](O)[C@]4(CC[C@@](C)([C@H]5CC[C@](O)(CC)[C@H](C)O5)O4)O3)[C@H](C)C[C@@H]2C)O1 (some centres not stated)	-47.7% (active)
COc1ccc(NC(=O)CSc2nc(C)c(C(C)=O)n2-c2ccc([N+](=O)[O-])cc2)cc1	121% (inactive)
O=C(CCN1CCCC1)Nc1ccc2c(Nc3ccc(Br)cc3)c3ccccc3nc2c1	-54.6% (active)
O=C(Nc1ccc(N2CCNCC2)cn1)c1[nH]ncc1Nc1ncnc2sccc12	76.7% (inactive)
CCOC(=O)c1ccc(N=Cc2sc(=O)[nH]c2O)cc1	101% (inactive)
c1ccc(COCC[P+](c2ccccc2)(c2ccccc2)c2ccccc2)cc1	-52.2% (active)
Cn1c(-c2ccccc2)cc(=O)n1-c1ccccc1	109% (inactive)
CNc1ccc(CSc2ccc(Cl)cc2)cc1	5.59% (active)
Cc1cc(C)nc(SC2=C(Nc3cc(Cl)ccc3O)C(=O)N(Cc3ccccc3)C2=O)n1	85.3% [30 µM] (inactive)
Clc1ccc2c(NCCN3CCN(c4ccnc(N5CCCC5)n4)CC3)ccnc2c1	37.4% (inactive)
CC(=O)OCC(=O)[C@@]1(O)CC[C@H]2[C@@H]3CC(=C(Br)Br)C4=CC(=O)CC[C@]4(C)[C@H]3C(=O)C[C@@]21C	90.1% (inactive)

Structure (SMILES)	growth
CN(C)c1ccc2cc3c(cc2c1)Oc1ccccc1N3.[Cl][Zn][Cl]	-10.4% (active)
CCCSc1nc(N)nc2nc[nH]c12	74.6% (inactive)
CN1CCN(CCOc2ccc(-c3cnc4c(-c5ccc(F)cc5)cnn4c3)cc2)CC1	2.46% (active)
COc1ccc(OC)c2ncccc12	98.9% (inactive)
C=C(c1ccc(C(=O)O)c(F)c1)c1cc2c(cc1C)C(C)(C)CCC2(C)C	97.2% (inactive)
CN1CCN(Cc2ccc(NC(=O)c3cncc(C#Cc4c(N)ncc5ccc(C#N)cc45)c3)cc2C(F)(F)F)CC1	9.71% (active)
COc1ccc2c(c1)C(=O)/C(=C/c1cccc(OCC(=O)c3ccc([N+](=O)[O-])cc3)c1)CO2	-46.6% (active)
O=C(Nc1ccccc1)C(CCCCN1C(=O)c2ccccc2C1=O)N1C(=O)c2ccccc2C1=O (configuration not stated)	104% (inactive)
COc1ccc(C2SCC(=O)N2NC(=O)c2ccc(NC(=O)c3ccccn3)cc2)cc1OC (configuration not stated)	110% (inactive)
COc1ccc(/C=C2\COc3ccc(O)c(O)c3C2=O)c(OC)c1	-13.2% (active)
Cc1ccc(C)c(-n2c(-c3ccc(Br)cc3)csc2=NC(=O)c2ccccc2F)c1	-21.6% (active)
COc1ccc(S(=O)(=O)n2ccc(-c3ccc4c(c3)CCC(C)(C)O4)n2)cc1OC	94.7% (inactive)
CN(C)CCCn1c2c(c3ccncc3c1=O)C(=O)c1ccccc1-2	-19.8% (active)
C/C(=N/Nc1nc2ccccc2n1C)c1ccccn1	-19% (active)
O=C(C[C@]1(O)C(=O)Nc2ccc(Br)cc21)c1ccco1	107% (inactive)
COc1ccc(-c2nc3cc(C(=O)NC4CCCCC4)ccc3n2C2CCCCC2)cc1	79.1% (inactive)
COc1cc2nccc(Oc3ccc(NC(=O)C4(C(=O)Nc5ccc(F)cc5)CC4)cc3)c2cc1OC(=O)c1ccc(N)cc1	-43.9% (active)
Cc1ncc(C(=O)Nc2ccc(CN3CCN(C)CC3)c(C(F)(F)F)c2)cc1C#Cc1cncc2ncccc12	41.7% (inactive)
